The values below come from PubChem BioAssay AID1345085 (National Center for Advancing Translational Sciences (NCATS), 2018).

Inconclusive results are not listed. Active and inactive are the calls of the source. Calls come from the whole dose curve; as a rule, active = well fitted cell-killing curve with a large enough effect; inconclusive = small, poorly fitted or top-dose-only effect, or effect the other way; inactive = no such curve, though single readings can be large or run the other way.
Potency is the fitted concentration of half-maximal effect.

For the assay, the system named is PA-1. In words: Confirmatory qHTS for gynecologic anti-cancer compounds from libraries of approved drugs and bioactive compounds. Note: nearly all actives have a fitted effect of over 55% in size. Conditions: gynecologic cancer cell panel viability, ATPlite luminescence, 48 h; series mostly up to 57.6 µM. The essentials: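 ATP-based luminescent viability (ATPlite) after 48 h drug treatment at 37 °C, 5% CO2, across 57.5 uM–0.977 nM in 1:3 steps. Cells seeded at 1,000 per well 16 h beforehand; IC50 values computed, HEK 293T as selectivity control.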
(In qHTS, concentration-response curves come from the screen itself.)
Regarding `NS(=O)(=O)OC[C@@H]1C[C@@H](n2ccc3c(N[C@H]4CCc5ccccc54)ncnc32)C[C@@H]1O`, the Potency was 0.685 µM (active).
The same measure for `Cc1cc(Nc2nc(N[C@@H](C)c3ncc(F)cn3)ncc2Cl)n[nH]1`: 3.85 µM (active).
For `CC[C@@]1(O)C(=O)OCc2c1cc1n(c2=O)Cc2cc3c(CN(C)C)c(O)ccc3nc2-1`, the Potency was 0.273 µM (active).
In the case of `Cc1ccc(C(=O)Nc2ccc(CN3CCN(C)CC3)c(C(F)(F)F)c2)cc1C#Cc1cnc2cccnn12`, the Potency is 6.85 µM (active).
Turning to `Cc1cnc(Nc2ccc(CN3CCOCC3)cc2)nc1Nc1cccc(S(=O)(=O)NC(C)(C)C)c1`, the Potency is 2.17 µM (active).
On to `CCN(CC)CCNC(=O)c1c(C)[nH]c(/C=C2\C(=O)Nc3ccc(F)cc32)c1C`, for which the Potency was 8.91 µM (active).
